This passage reports growth results from PubChem BioAssay (NCI).

The panel holds about 83,000 compounds, 20% with a hit somewhere; the sample as a whole holds those more often.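 Cell lines were cultured in 96-well plates, exposed to a single compound concentration, and assessed for percent growth 48 hours later.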 Unmarked numbers belong to inactive results. Calls of active or inactive are those of the source. How the source made its calls: active means growth percent below 10; inactive means the rest.

Some test systems named below: NCI-H23 lung; NCI-H226 lung; HOP-62 NSCLC; NCI-H460 lung; HOP-92 NSCLC; NCI-H522 lung; A549/ATCC NSCLC; 786-0 renal; COLO 205 colon; DU-145 prostate; K-562 leukemia; MALME-3M melanoma; MDA-MB-231 breast; RXF 393 renal; SF-268 CNS; SF-295 CNS; SF-539 CNS; UACC-257 melanoma; M14 melanoma; NCI-H322M lung.
Holding throughout (experiment): NCI-60 one-dose screen, 48 h (100 = growth as untreated, 0 = no growth, -100 = all killed)
What all share (settings): 10 µM unless noted

With `CCN1C(=O)N(CC)C2Nn3c(s/c(=C4\C(=O)N(CCC(C)C)c5ccccc54)c3=O)=NC21` (stereo not drawn), the growth in the test with NCI-H23 lung is 87.8%; in the test on NCI-H226 lung it was 83.9%; with HOP-62 NSCLC, 89.2%; with NCI-H460 lung, 106%; in the test with HOP-92 NSCLC, 73.2%; in the test on NCI-H522 lung, 50.4%. Besides, the growth in the test on A549/ATCC NSCLC was 90%; in the test on 786-0 renal, 57.1%; in the test with COLO 205 colon it was 73.2%; in the test with DU-145 prostate, 96.3%; in the test with K-562 leukemia it was 26.1%; in the test with MALME-3M melanoma, 79.8%. Further, the growth was 78.3% with MDA-MB-231 breast; 84.5% in the test with RXF 393 renal; 82.5% in the test on SF-268 CNS; 98.5% in the test with SF-295 CNS; 86.8% in the test with SF-539 CNS; 66.3% in the test with UACC-257 melanoma. In addition, the growth in the test with M14 melanoma is 56.6%.
In the case of `COc1ccc(/C=C/c2c(C(=O)/C=C/c3ccc(C(F)(F)F)cc3)c(C)nc3ccccc23)cc1`, the growth was -23% (active) in the test on NCI-H23 lung; 6.19% (active) in the test with NCI-H322M lung; -1.82% (active) in the test on HOP-62 NSCLC; -58.9% (active) with NCI-H460 lung; -64.3% (active) with HOP-92 NSCLC; -0.88% (active) in the test with NCI-H522 lung. For the same molecule, the growth with A549/ATCC NSCLC was 65.4%; in the test with 786-0 renal, -72.5% (active); in the test on COLO 205 colon it was -28.4% (active); in the test on DU-145 prostate, -81% (active); in the test with K-562 leukemia, 8.15% (active); in the test with MALME-3M melanoma, -46.7% (active). For the same molecule, the growth in the test on MDA-MB-231 breast was -20.2% (active); in the test with RXF 393 renal, -83.9% (active); in the test with SF-268 CNS, 14.6%; with SF-295 CNS, -49.3% (active); in the test on SF-539 CNS, -76.2% (active); in the test on UACC-257 melanoma, -38% (active). Further, the growth with M14 melanoma was -15% (active).
Take `O=C1c2cccc3cccc(c23)C(=O)N1Nc1nc(NC2CCCCC2)nc(N2CCOCC2)n1`: the growth in the test on NCI-H23 lung was 95.4%; with NCI-H226 lung, 98%; with HOP-62 NSCLC it was 91.3%; in the test on NCI-H460 lung it was 102%; in the test with HOP-92 NSCLC, 86.3%; with NCI-H522 lung, 93.5%. In addition, the growth was 95% in the test with A549/ATCC NSCLC; 104% in the test on 786-0 renal; 107% with COLO 205 colon; 108% in the test on DU-145 prostate; 88.9% with K-562 leukemia; 90.1% in the test with MALME-3M melanoma. In addition, the growth in the test on MDA-MB-231 breast was 82.9%; with RXF 393 renal, 109%; in the test with SF-268 CNS, 99.7%; in the test on SF-295 CNS, 105%; with SF-539 CNS, 98.4%; in the test on UACC-257 melanoma it was 100%. Besides, in the test with M14 melanoma, the growth is 95.4%.
For `CCOc1ccc2nc(SCc3nc4n(n3)S(=O)(=O)c3ccccc3N4C)sc2c1`, the growth is 13.2% in the test with NCI-H23 lung; 32% in the test with NCI-H226 lung; -42.9% (active) with HOP-62 NSCLC; 38.2% with NCI-H460 lung; -14% (active) in the test on HOP-92 NSCLC; 22.6% in the test on NCI-H522 lung. Further, the growth was 24% in the test on A549/ATCC NSCLC; -33.3% (active) in the test on 786-0 renal; 23.3% with COLO 205 colon; 25.3% in the test on DU-145 prostate; 34.8% in the test on K-562 leukemia; 10.1% in the test with MALME-3M melanoma. In addition, the growth was 10.5% in the test on MDA-MB-231 breast; 7.23% (active) with RXF 393 renal; 25.9% with SF-268 CNS; 6.74% (active) in the test on SF-295 CNS; 8.46% (active) in the test on SF-539 CNS; 24.4% in the test on UACC-257 melanoma. Moreover, in the test with M14 melanoma, the growth is 5.88% (active).
Consider `O=c1cc(SCc2ccccc2)nc[nH]1`, for which the growth in the test with NCI-H23 lung is 108%; in the test on NCI-H226 lung, 104%; in the test on HOP-62 NSCLC, 91.1%; in the test on NCI-H460 lung, 112%; with HOP-92 NSCLC, 100%; in the test on NCI-H522 lung, 116%. The growth was 103% in the test on A549/ATCC NSCLC; 95% in the test with 786-0 renal; 133% in the test on COLO 205 colon; 121% with DU-145 prostate; 113% in the test on K-562 leukemia; 111% with MALME-3M melanoma. In addition, the growth with MDA-MB-231 breast is 113%; with RXF 393 renal, 124%; in the test on SF-268 CNS, 106%; in the test on SF-295 CNS, 100%; in the test with SF-539 CNS, 108%; in the test with UACC-257 melanoma, 108%. In the test on M14 melanoma, the growth was 106%.
With `CCOC(=O)C1=C(N)Oc2c(sc3c(CC)cccc23)C1c1ccc(F)cc1` (stereo not drawn), the growth was 47% in the test with NCI-H23 lung; 49.5% in the test on NCI-H226 lung; 32% in the test on HOP-62 NSCLC; 17% with NCI-H460 lung; 63.5% with HOP-92 NSCLC; 26.4% in the test on NCI-H522 lung. Further, the growth in the test with A549/ATCC NSCLC was 47.4%; with 786-0 renal, 35.4%; in the test with COLO 205 colon it was 51.1%; with DU-145 prostate, 46.3%; in the test with K-562 leukemia, 10.7%; in the test with MALME-3M melanoma it was 42.1%. The growth in the test on MDA-MB-231 breast is 73.1%; in the test with RXF 393 renal it was -4.56% (active); in the test with SF-268 CNS it was 48.9%; in the test with SF-295 CNS, 11.8%; in the test on SF-539 CNS, 13.4%; in the test with UACC-257 melanoma it was 55.7%. Besides, in the test with M14 melanoma, the growth is 38.2%.
For `Cc1ccc(-c2nc(N3CCN(C(=O)Nc4ccc(Cl)c(C(F)(F)F)c4)CC3)c3ccccc3n2)cc1`, the growth in the test with NCI-H23 lung is 78.1%; in the test on NCI-H226 lung, 78.7%; in the test with HOP-62 NSCLC it was 79.2%; with NCI-H460 lung it was 81.1%; in the test on HOP-92 NSCLC, 82%; in the test with NCI-H522 lung, 69.9%. Further, the growth was 64% in the test on A549/ATCC NSCLC; 81.3% in the test on 786-0 renal; 89.6% in the test on COLO 205 colon; 86.6% in the test with DU-145 prostate; 44.9% with K-562 leukemia; 105% with MALME-3M melanoma. For the same molecule, the growth in the test with MDA-MB-231 breast is 61.3%; in the test with RXF 393 renal it was 68%; in the test on SF-268 CNS it was 58.1%; with SF-295 CNS it was 78.2%; in the test with SF-539 CNS it was 87%; in the test on UACC-257 melanoma it was 90.1%. For the same molecule, the growth in the test with M14 melanoma was 73.8%.
